The text below walks through data of the supplement of paper PMC12632987.

Sequences and labels used below:
B1: LC3A_147_403 (protein)
chain: YIVEADIDIITKNAKEEVLAAFEEIVEELKEKGYEVELEVEVEKLDEDTWYINVKIKVETETKEEAEEVADYIEDKIDEIEEKLKDKILASLISIEIIEE
B2: LC3A_free_46_2366 (protein)
chain: VKAEIDIDFLVETKEKAEELAKELEEEIKKIAEKYGVKVKIEVKIIKNPDGTYSLEIEIELEAENKETLQKAVNEIIDSIDKIAEKFNVSYIISVEIIDE
B3: LC3A_28_934 (protein)
chain: MTVEERIKKALEEAEKAAKAGEPVVITIKVTSKDTQEEIDKLIKTIKEIAEILKNVKGAAIIVDVDAGVPQERIDKIADTLEEIEKKYPNINAILALDED
B4: LC3A_3_1490 (protein)
chain: REELLERMRAVLEARGASPEQIAEVLEAAERLLELGYEETVETLIELFEANPDLDPLDIVTAVLITLEVAEEEDLSEEELVERAREIFENVREIEALDEN
B5: LC3A_3_1491 (protein)
chain: MEELLERMREVLEARGASEEQIEEVLEAVEELLELGYEETVEELIELFEANPDLDPEQIVTAVLITLEVAEEEDLSEEELVERARRIFEDVAEIEALDEE
B6: LC3A_28_1022 (protein)
chain: SALDEELEALRAEVEAALARGEDVLLEVTIKPTDSLEEVRRKMERVKEIALEASKRGKVDVLIDVEKGVSQEKIDIVMDAAEELEEEDPSVNVIIALEEE
B7: LC3A_141_383 (protein)
chain: MKKEFEMEATKETADEVFKFMEEVEKETLEMIKESGGKPVKMKVKITATNEKTGEVVEKEEEYIVTEENADLVADGIEIEVLSLLDRVGGKVKVKVTLES
B8: LC3A_28_1063 (protein)
chain: SKVEAEIKKALAEAKEAVAAGEEALVTITIDDSDSDEDVEKKLKTMEEIAELTKTLPRTTILVDIDSSRKEEISKKVSEVGDKLEKKYPNVTVIIALSEE
B9: LC3A_147_431 (protein)
chain: YITTVDIDVLTKDAEEEVIKAAKEIEEELKAKGYEVELEIEVEELENGEKYIHIKITVKTETEEEAKEAADYIVDKFEELEEKLKDKILGSIISVEIEEA
B10: LC3A_147_511 (protein)
chain: YEVEVDVDIITKDAEEEVIEEFKEIAEELKKKGYEVELEIEVEELENGITYIHVKITVKTETEEEAKEVANYILDKIDEIEEKLKDKILGSMISVEIIKK
B11: LC3A_free_8_2456 (protein)
chain: SSQKLVDTAVKLLEEMEKELTELAKKEGLSRLDILELELEIGSLIAEVISLVDKSPEEILETTKEGLEEIIELAKELGEEVAKLAEEKSKEIIEELEKLI
B12: LC3A_28_1295 (protein)
chain: SEIEKNLKEALAEAKKAKAEGKQVVITVKVPGDATQEEIELVIKGLEEIAKVLEDVPNQTIIIDVEAGVKQEHIDLLADRAEEIEKKYPNVTVIIALDED
B13: LC3A_28_1049 (protein)
chain: SPIEEELKRALEEAKEAVARGEEALIRLTIGKDATEEDVEKVLETMEEIAELTKSLPRVDIVVDVDSENKEEVTKKIAEKGEELEKKYPNVTVYIALSEE
B14: LC3A_28_1058 (protein)
chain: MSIEEQLEKALEEAKEAVKKGEEALVELKINKDSTEEDVEKVLETMKEIAELTKDLPSVSIVVDVDHENKEEVTKKVSELGDELEKKYPNVTVIIALSEE
B15: LC3A_28_738 (protein)
chain: SAIEKELEKAIKEAKEAAKAKEPKVITITVPGTANEEDIELVIKALEEIAEILKDVKDQAIIIDVDGKLDPELLKKLMDKAEEIEEKYPNVTVIIALDEE
B16: LC3A_free_8_2444 (protein)
chain: STQKLVDEVTELLDEMEERVEEKAKELGLSELDILDLSLLIGSLIAEIISAVDKSIEEIRKIVEEDMEEIIEEARELSEEIAEIVEETKERILELIDEAE
B17: LC3A_28_1082 (protein)
chain: SAVDAQIAAALAALRAAKAAGEEALLTLTLTEDATQEDVDRLIAGLEEIAELARDAARVTVVIDLDGKIPQEHIDRIADAAERIEERVPNVTVIIALDEE
B18: LC3A_free_39_2223 (protein)
chain: SEEEIEKLIKEVAKESGIDYEELKKKIEEIKEVGKLSNEQILEIVKAILEAVKAGADAKEILEEALKLTKELVAAGKSPEEIKEEILELIEDYRNLVPLD
B19: LC3A_3_1370 (protein)
chain: MEEEKAATLAELKAAGKSEETIAAVEKTLDALIEKGYEEAAKTFMELLKELKDLSDEILLAFAEDVLKAVEEEDLSEEELIKFIKEEATIARNEQEIIEL

Over roughly 2,300 sequences, “median log2 fold change of GCK-ALFA target abundance (FLAG IP / Myc IP barcode read proportion)” has its median near 0.095; the lowest 2% begin near -0.47. The sample as a whole holds a higher share of the lowest values than the screen did.

For this assay, the target named is MAP1LC3A, Q9H492. The experiment in a line: median log2 fold change of GCK-ALFA target abundance (FLAG IP / Myc IP barcode read proportion) (log2 ratio); each designed protein is fused to an ALFA-tag nanobody in HEK293 cells to bring the named protein to FLAG-tagged glucokinase (GCK); Myc marks an untargeted standard; higher = target protein stabilised (more abundant). The note with it: target protein: 3xFLAG-MCP-GCK-ALFA reporter; HEK293 landing pad (RPLP). The gist of the method: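 An ALFA-nanobody-fused binder library was recombined into HEK293 landing-pad cells and induced with 2 μg mL^−1 doxycycline. Cells were transfected with a plasmid expressing a FLAG-tagged target and a Myc-tagged standard. After 48 h, lysates underwent anti-FLAG and anti-Myc immunoprecipitation, and circular RNA barcodes were reverse transcribed, amplified and sequenced. Target abundance is the per-binder median log2 ratio of FLAG to Myc barcode read proportions. Barcodes needed ≥10^−7 proportion in both replicates, binders ≥3 barcodes per replicate, and a 10^−6 pseudocount was added; the two replicates were pooled.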
For B1, the “median log2 fold change” value was -0.0503. As for B2, the “median log2 fold change” value was found to be 0.102. Take B3: the “median log2 fold change” value amounted to 0.252. The value for B4 was -0.342; that for B5 was -0.577. To B6 belongs 0.00506; to B7, 0.328.

For the molecule B8, the “median log2 fold change” value turned out to be 0.0338.

As to B9, the “median log2 fold change” value was found to be 0.117.

Turning to B10, the “median log2 fold change” value was -0.745. To B11 belongs -0.163; to B12, 0.184; to B13, 0.00401. On to B14, for which the “median log2 fold change” value was -0.699. The value for B15 was 0.167; that for B16 was -0.324; that for B17 was 0.081. The value for B18 was -0.0674; that for B19 was 0.233.
